Results reported in ChEMBL document CHEMBL2218924, “A broad activity screen in support of a chemogenomic map for kinase signalling research and drug discovery” (Biochem J, 2013).

What follows are compounds tested against Misshapen-like kinase 1 (Homo sapiens) (UniProt Q8N4C8). Details: at 1 µM.
Sequence of Misshapen-like kinase 1 (Homo sapiens) (Q8N4C8 whole entry, looked up): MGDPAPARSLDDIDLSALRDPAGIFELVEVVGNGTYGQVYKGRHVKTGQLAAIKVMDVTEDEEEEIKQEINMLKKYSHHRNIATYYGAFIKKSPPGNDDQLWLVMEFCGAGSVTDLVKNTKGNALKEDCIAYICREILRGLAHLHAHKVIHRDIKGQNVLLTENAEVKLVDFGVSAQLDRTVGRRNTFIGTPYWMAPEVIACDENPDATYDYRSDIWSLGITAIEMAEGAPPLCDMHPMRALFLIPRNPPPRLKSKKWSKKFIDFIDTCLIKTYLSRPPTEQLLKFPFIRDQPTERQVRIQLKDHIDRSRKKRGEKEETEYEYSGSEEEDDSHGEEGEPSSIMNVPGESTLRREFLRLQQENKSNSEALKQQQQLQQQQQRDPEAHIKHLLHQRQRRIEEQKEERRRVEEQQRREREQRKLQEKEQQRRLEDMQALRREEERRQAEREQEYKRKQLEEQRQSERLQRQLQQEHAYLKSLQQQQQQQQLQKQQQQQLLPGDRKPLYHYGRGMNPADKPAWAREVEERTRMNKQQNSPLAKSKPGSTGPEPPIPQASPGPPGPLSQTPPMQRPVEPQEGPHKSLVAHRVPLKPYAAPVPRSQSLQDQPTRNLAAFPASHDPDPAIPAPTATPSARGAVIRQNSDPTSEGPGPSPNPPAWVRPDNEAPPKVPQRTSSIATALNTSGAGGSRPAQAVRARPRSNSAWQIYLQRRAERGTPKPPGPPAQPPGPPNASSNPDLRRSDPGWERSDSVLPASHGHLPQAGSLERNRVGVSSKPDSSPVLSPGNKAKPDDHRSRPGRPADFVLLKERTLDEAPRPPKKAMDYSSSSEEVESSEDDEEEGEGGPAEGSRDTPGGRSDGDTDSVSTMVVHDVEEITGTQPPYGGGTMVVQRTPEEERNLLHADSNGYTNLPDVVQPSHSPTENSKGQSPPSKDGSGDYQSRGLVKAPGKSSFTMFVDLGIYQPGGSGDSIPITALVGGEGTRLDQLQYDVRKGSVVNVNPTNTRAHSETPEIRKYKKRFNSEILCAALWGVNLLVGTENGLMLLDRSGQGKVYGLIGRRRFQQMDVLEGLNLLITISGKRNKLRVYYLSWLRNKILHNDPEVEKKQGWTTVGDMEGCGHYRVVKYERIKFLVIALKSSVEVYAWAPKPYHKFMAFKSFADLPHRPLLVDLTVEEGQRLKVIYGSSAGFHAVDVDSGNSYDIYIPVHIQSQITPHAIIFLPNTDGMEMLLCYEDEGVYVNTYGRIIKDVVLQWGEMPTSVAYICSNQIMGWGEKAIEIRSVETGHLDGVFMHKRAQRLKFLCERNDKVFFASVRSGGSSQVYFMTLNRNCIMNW
In the case of `N#C/C(=C1/Nc2ccccc2S1)c1ccnc(NCCc2cccnc2)n1`, the residual activity is reported as 96%.
Work on `N#Cc1c(NC(=O)c2cccc3ccccc23)sc2c1CCCC2` yielded a residual activity of 95%.
Work on `CN(C)S(=O)(=O)c1ccc2c(c1)/C(=C/c1cc3c([nH]1)CCCC3)C(=O)N2` yielded a residual activity of 124%.
Work on `Cn1sc(=O)n(Cc2ccccc2)c1=O` yielded a residual activity of 96%.
`O=C1Cc2c([nH]c3ccc([N+](=O)[O-])cc23)-c2ccccc2N1` showed a residual activity of 60%.
`Fc1ccc(-c2nc3n(c2-c2ccncc2)CCS3)cc1` was tested, and the residual activity was 96%.
`Cc1cc(C)c(/C=C2\C(=O)Nc3ccccc32)[nH]1` was tested, and the residual activity was 71%.
With `Cn1c2ccccc2c2c3c(c4c5ccccc5n(CCC#N)c4c21)CNC3=O` the residual activity was 21%.
`CCOC(=O)c1c(C)[nH]c(/C=C2\C(=O)Nc3ccccc32)c1C` gave a residual activity of 86%.
`COc1cc2c(cc1OC)-c1n[nH]c(Nc3cccc(F)c3)c1C2` gave a residual activity of 74%.
For `CC(C)(C)c1nc2c3ccc(F)cc3c3c(=O)[nH]ccc3c2[nH]1`, the residual activity was 81%.
In the case of `NC(=O)Nc1sc(-c2ccc(F)cc2)cc1C(N)=O`, the residual activity is reported as 81%.

What follows are compounds tested against Misshapen-like kinase 1 (Homo sapiens) (UniProt Q8N4C8). Details: at 10 µM.
`N#C/C(=C1/Nc2ccccc2S1)c1ccnc(NCCc2cccnc2)n1` was tested, and the residual activity was 72%.
Work on `N#Cc1c(NC(=O)c2cccc3ccccc23)sc2c1CCCC2` yielded a residual activity of 93%.
Work on `CN(C)S(=O)(=O)c1ccc2c(c1)/C(=C/c1cc3c([nH]1)CCCC3)C(=O)N2` yielded a residual activity of 97%.
`CC(C)[C@H](CO)Nc1nc(Nc2cc(N)cc(Cl)c2)c2ncn(C(C)C)c2n1` gave a residual activity of 73%.
For `O=S(=O)(NCCNC/C=C/c1ccc(Br)cc1)c1cccc2cnccc12`, the residual activity was 75%.
`Cn1sc(=O)n(Cc2ccccc2)c1=O` showed a residual activity of 91%.
For `O=C1Cc2c([nH]c3ccc([N+](=O)[O-])cc23)-c2ccccc2N1`, the residual activity was 36%.
For `Nc1ncnc2c1cnn2-c1ccccc1`, the residual activity was 99%.
`Fc1ccc(-c2nc3n(c2-c2ccncc2)CCS3)cc1` showed a residual activity of 67%.
In the case of `Cc1cc(C)c(/C=C2\C(=O)Nc3ccccc32)[nH]1`, the residual activity is reported as 58%.
`Cn1c2ccccc2c2c3c(c4c5ccccc5n(CCC#N)c4c21)CNC3=O` gave a residual activity of 16%.
`CCOC(=O)c1c(C)[nH]c(/C=C2\C(=O)Nc3ccccc32)c1C` was tested, and the residual activity was 75%.
For `COc1cc2c(cc1OC)-c1n[nH]c(Nc3cccc(F)c3)c1C2`, the residual activity was 42%.
`N#C/C(=C\c1ccc(O)c(O)c1)C(=O)NCc1ccccc1` was tested, and the residual activity was 84%.
Compound `CC(C)(C)c1nc2c3ccc(F)cc3c3c(=O)[nH]ccc3c2[nH]1` has a residual activity of 78%.
Compound `O=c1c(-c2ccc(F)cc2)c(-c2ccncc2)[nH]n1-c1ccc(Cl)cc1` has a residual activity of 55%.
With `NC(=O)Nc1sc(-c2ccc(F)cc2)cc1C(N)=O` the residual activity was 47%.
